In ChEMBL document CHEMBL3988442, “University of Dundee, Small-Polar-MMV Screening Library” (2021) one finds Percent Effect data, which are given here for eleven molecules.

What all share (design): scale not given: direction of the effect not stated beside the values
The target in assay [1] is Protein translocase subunit SecA (Escherichia coli (strain K12)) (UniProt P10408). Briefly: Assay to Identify E. coli SecA ATPase Inhibitors. As to conditions: 30 µM. The class given is functional.
The target in assay [2] is T1, Ubiquitin-activating enzyme e1, putative (Leishmania donovani (strain BPK282A1)) (UniProt E9BSI1).
T1 sequence (whole entry): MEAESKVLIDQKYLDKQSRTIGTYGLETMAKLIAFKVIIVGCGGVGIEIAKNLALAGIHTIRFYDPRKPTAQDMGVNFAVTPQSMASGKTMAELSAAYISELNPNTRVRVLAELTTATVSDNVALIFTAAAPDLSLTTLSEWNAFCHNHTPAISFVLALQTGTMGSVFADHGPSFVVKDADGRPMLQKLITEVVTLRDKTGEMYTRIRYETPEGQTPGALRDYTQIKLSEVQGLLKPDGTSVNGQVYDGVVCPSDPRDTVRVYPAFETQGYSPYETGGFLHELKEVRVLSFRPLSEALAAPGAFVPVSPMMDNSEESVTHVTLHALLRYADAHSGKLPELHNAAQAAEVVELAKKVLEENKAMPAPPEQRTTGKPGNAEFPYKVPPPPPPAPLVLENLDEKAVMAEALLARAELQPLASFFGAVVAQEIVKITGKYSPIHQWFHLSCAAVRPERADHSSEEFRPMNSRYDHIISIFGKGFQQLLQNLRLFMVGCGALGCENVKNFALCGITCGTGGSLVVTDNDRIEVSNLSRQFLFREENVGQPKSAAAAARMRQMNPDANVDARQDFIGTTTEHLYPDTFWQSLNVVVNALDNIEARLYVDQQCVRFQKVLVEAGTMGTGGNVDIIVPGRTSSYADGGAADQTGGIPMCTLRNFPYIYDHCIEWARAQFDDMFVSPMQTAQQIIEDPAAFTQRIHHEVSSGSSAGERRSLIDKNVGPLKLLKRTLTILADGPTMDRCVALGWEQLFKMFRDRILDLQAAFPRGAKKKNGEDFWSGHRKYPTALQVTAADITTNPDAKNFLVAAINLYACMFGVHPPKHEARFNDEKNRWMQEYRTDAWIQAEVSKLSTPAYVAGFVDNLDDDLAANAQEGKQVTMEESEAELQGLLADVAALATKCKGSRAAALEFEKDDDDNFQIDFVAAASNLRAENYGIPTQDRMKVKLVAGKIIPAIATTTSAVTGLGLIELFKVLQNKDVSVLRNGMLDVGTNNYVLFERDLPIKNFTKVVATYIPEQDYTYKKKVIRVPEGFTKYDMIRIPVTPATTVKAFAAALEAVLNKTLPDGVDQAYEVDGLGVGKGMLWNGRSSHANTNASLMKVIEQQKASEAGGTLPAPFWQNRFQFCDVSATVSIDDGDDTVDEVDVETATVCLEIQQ
In words: Leishmania donovani Ubiquitin Activating Enzyme (LdE1). The class given is functional. Conditions: 30 µM.

For assay [3], the target named is AMP-activated protein kinase, AMPK (Homo sapiens) (UniProt P54646+O43741+P54619+Q9UGJ0+Q9Y478+Q13131+Q9UGI9). Briefly: AMP-dependent Kinase enzyme assay. An in vitro enzyme assay that detects ADP turnover that is directly proportional to AMPK activity. This uses naive AMPK that is activated during the assay with MK-8722. The class given is functional. Conditions: 30 µM.

The target of assay [4] is Sialic acid-binding Ig-like lectin 9 (Homo sapiens) (UniProt Q9Y336). Briefly: Hs-Siglec9 ALPHAscreen SOP 20170721. Conditions: 10 µM. (Alpha assays give light when donor and acceptor beads are brought close together.)
Sequence of Sialic acid-binding Ig-like lectin 9 (Homo sapiens) (Q9Y336 whole entry): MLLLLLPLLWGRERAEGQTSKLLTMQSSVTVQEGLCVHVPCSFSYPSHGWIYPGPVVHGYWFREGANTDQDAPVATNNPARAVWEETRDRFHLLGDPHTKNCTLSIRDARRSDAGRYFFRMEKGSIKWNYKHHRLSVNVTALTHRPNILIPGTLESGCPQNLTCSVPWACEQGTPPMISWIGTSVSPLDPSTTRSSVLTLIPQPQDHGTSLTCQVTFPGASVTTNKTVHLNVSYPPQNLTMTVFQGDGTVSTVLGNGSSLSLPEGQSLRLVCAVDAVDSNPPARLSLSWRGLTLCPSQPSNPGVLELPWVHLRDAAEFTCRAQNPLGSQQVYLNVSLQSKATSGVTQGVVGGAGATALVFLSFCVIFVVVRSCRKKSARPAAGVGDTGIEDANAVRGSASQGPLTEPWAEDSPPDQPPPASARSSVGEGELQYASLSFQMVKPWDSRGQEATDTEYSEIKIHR
Another assay relates to Trypanosoma cruzi. Briefly: Trypanosoma cruzi phosphomannomutase and mannose-1-phosphate guanylyltransferase assay. The class given is functional. As to conditions: 10 µM.
Assay [5] has as its target T2, Arginase-2, mitochondrial (Homo sapiens) (UniProt P78540).
T2 sequence (whole entry): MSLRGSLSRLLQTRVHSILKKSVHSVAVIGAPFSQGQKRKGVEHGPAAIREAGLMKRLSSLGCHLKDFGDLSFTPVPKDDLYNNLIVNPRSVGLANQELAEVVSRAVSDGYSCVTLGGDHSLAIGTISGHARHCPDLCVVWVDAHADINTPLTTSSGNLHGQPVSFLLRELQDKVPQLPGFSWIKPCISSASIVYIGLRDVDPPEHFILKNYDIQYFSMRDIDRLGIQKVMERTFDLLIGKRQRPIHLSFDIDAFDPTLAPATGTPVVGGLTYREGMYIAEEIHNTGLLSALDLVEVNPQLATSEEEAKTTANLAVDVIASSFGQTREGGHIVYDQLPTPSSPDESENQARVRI
In words: in vitro enzyme assay to detect the production of urea directly proportional to the activity of Arginase II. Note: in the data most compounds retested in dose-response had high values. The class given is functional. Conditions: 33.3 µM.

Assay [6] addresses T3, Proteasome subunit beta (Trypanosoma cruzi) (UniProt O96673).
T3 sequence (whole entry): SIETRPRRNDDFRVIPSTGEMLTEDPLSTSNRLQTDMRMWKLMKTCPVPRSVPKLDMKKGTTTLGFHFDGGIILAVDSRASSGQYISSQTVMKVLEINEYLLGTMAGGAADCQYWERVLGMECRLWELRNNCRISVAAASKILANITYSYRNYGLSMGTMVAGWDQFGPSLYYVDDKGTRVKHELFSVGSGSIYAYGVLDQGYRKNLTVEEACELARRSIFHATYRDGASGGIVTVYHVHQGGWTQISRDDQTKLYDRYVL
In words: Trypanosoma cruzi proteasome chymotrypsin-like activity (TcProtChymo) assay. Note: in the data most compounds retested in dose-response had high values. As to conditions: 9.37 µM. The class given is functional.

A further assay is filed under the species Homo sapiens. In words: To identify inhibition of the IFN signalling (Jak-Stat) pathway via expression of an eGFP reporter gene under the control of an IFN-stimulated response element (ISRE) containing MxA promoter. As to conditions: 30 µM. The class given is functional. (Reporter assays use an easily measured gene product as a stand-in for the process of interest.)

The target of assay [7] is T4, Tyrosyl-tRNA synthetase, putative (Trypanosoma cruzi (strain CL Brener)) (UniProt Q4DSP6).
T4 sequence (whole entry): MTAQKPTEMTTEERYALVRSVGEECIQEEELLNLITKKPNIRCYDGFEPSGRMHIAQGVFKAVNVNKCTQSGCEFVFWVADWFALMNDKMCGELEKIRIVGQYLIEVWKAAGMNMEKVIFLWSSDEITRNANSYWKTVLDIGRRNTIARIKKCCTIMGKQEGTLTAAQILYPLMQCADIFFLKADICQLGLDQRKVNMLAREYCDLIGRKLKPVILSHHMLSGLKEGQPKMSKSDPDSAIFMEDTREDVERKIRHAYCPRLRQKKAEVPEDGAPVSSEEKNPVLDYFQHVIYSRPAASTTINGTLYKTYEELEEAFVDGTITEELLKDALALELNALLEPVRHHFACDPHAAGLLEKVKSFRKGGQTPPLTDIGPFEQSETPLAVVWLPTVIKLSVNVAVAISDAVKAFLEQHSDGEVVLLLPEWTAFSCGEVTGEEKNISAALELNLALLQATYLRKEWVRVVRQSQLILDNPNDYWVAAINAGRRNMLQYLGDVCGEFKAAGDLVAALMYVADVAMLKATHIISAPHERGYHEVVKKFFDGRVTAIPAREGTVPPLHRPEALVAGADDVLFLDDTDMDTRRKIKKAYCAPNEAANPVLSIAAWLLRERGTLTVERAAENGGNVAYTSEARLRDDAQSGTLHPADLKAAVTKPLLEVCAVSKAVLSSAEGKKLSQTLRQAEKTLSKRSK
In words: Trypanosoma cruzi tyrosyl tRNA synthetase (TcYRS) _High Tyrosine SOP. Note: in the data most compounds retested in dose-response had high values. The class given is functional. Conditions: 30 µM.

The target of assay [8] is T4, Tyrosyl-tRNA synthetase, putative (Trypanosoma cruzi (strain CL Brener)). In words: Trypanosoma cruzi tyrosyl tRNA synthetase (TcYRS) SOP. The class given is functional. As to conditions: 30 µM.
Assay [9] deals with Chromo domain-containing protein 1 (Saccharomyces cerevisiae (strain ATCC 204508 / S288c) (Baker's yeast)) (UniProt P32657). Briefly: ScCHD-1 Enzyme Inhibition Assay. Note: in the data most compounds retested in dose-response had high values. The class given is functional. Conditions: 30 µM.
Sequence of Chromo domain-containing protein 1 (Saccharomyces cerevisiae (strain ATCC 204508 / S288c) (Baker's yeast)) (P32657 whole entry, the tested form may be a part): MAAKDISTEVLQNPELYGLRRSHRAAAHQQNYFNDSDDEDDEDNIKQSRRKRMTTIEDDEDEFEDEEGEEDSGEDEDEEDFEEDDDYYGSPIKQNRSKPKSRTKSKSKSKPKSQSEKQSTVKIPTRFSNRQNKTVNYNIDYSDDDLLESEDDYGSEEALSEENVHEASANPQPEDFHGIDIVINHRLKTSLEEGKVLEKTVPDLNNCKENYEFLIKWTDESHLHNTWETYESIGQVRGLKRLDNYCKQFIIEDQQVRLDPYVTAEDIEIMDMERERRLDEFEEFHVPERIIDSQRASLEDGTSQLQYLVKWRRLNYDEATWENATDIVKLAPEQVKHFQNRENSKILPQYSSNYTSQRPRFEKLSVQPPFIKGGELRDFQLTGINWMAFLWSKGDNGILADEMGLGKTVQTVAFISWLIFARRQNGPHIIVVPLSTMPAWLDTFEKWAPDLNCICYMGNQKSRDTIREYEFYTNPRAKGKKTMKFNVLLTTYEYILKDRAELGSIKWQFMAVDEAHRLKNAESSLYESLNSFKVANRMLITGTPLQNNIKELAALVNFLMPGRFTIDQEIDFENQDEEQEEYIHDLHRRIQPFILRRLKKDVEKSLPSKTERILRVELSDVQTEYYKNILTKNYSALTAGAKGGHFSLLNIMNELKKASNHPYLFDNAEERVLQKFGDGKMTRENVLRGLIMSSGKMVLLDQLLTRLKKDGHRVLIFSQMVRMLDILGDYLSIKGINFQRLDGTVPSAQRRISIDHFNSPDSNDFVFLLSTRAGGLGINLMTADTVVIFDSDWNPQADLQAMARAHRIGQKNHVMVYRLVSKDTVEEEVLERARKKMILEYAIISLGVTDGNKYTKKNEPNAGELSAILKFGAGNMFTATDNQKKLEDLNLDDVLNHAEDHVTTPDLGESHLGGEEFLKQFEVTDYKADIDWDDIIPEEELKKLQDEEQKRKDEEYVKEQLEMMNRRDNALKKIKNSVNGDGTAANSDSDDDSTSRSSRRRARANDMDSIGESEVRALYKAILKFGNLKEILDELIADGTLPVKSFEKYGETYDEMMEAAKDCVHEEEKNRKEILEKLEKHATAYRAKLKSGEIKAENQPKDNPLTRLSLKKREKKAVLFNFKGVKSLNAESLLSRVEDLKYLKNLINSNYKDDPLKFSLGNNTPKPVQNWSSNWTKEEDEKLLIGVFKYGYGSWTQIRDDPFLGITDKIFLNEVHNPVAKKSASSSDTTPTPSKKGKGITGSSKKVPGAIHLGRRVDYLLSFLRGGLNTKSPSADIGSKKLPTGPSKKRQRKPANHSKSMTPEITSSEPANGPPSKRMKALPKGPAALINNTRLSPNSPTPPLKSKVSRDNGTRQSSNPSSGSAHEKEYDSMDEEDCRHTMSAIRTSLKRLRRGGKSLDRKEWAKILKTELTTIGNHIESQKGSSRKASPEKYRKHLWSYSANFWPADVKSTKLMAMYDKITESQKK

Each structure is given as a SMILES string. For some of these results: Entries with a potency or affinity are not part of this list.

Sequence of Protein translocase subunit SecA (Escherichia coli (strain K12)) (P10408 whole entry): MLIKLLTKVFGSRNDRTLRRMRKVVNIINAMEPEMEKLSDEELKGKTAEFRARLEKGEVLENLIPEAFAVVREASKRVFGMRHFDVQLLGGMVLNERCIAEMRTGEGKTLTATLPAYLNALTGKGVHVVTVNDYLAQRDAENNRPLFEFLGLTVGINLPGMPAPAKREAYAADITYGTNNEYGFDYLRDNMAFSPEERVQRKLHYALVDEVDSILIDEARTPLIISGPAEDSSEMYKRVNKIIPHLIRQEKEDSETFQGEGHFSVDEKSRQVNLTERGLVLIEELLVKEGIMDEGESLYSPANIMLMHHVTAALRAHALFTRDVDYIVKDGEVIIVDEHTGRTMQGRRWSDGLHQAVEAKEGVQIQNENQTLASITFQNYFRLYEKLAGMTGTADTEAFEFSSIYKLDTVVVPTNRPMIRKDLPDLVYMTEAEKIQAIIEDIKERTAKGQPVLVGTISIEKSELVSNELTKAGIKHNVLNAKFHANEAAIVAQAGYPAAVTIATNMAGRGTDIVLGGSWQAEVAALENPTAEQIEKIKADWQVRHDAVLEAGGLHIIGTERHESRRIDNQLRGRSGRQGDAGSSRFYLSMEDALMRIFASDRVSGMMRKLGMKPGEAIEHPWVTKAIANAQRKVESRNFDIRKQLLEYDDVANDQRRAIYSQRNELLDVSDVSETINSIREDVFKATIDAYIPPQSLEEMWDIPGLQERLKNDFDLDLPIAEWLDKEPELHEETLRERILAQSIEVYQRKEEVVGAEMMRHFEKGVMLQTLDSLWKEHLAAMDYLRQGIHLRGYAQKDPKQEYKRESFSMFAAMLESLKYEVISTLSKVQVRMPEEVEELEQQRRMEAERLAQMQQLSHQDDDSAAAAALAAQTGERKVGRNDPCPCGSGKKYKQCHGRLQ

Consider `CC(OCC1CC1)C(=O)N1CCCN(Cc2cnn(C)c2)CC1` (stereo unspecified), for which the Percent Effect in [1] was 1.55%; in assay [2] it was 31.6%; in [3], -0.358%; in assay [4], -2.42%; in the assay on Trypanosoma cruzi, -1.95%; in [5] it was -9.25%. In addition, the Percent Effect is 21.6% in [6]; 6.99% in the assay filed under Homo sapiens; 5.21% in assay [7]; 17.7% in [8]; -21.4% in [9].
As to `CCOCCn1nnc(C2(NC(=O)c3ccccc3)CCCC2)n1`, the Percent Effect in [1] was -7.55%; in assay [2], 8%; in assay [3], -2.14%; in [4], 0.531%; in the assay on Trypanosoma cruzi, -0.292%; in assay [5], 4.17%. Besides, the Percent Effect in assay [6] was -18.8%; in the assay listed under Homo sapiens, -0.698%; in [7], 10.4%; in [8], 11.1%; in [9], -4.99%.
In the case of `O=C(Cc1cccs1)NC1CCN(c2cccc(F)c2)CC1`, the Percent Effect was -3.15% in [1]; 16.4% in assay [2]; 6.31% in assay [3]; 18.6% in [4]; 2.74% in the assay with Trypanosoma cruzi; 7.27% in [5]. Further, the Percent Effect is 9.05% in assay [6]; -1.55% in the assay filed under Homo sapiens; 5.38% in assay [7]; 15% in assay [8]; 1.6% in [9].
Consider `Cc1cnn(CC2CCCN2Cc2nc3ccccc3nc2C)c1` (stereo unspecified), for which the Percent Effect is -2.22% in assay [1]; 0% in assay [2]; 0.154% in assay [3]; 1.31% in [4]; 4.41% in the assay with Trypanosoma cruzi; 1.47% in assay [5]. Also, the Percent Effect is 10.4% in assay [6]; 9.09% in the assay filed under Homo sapiens; 0% in assay [7]; 7.06% in assay [8]; -12.8% in assay [9].
With `CC(C)(CNC(=O)OC(C)(C)C)NC(=O)C1CC(=O)N(C2CC2)C1` (stereo unspecified), the Percent Effect in assay [1] was -7.68%; in assay [2] it was -2.7%; in assay [3] it was -1.58%; in assay [4], -8.17%; in the assay with Trypanosoma cruzi, -8.11%; in assay [5] it was -1.24%. The Percent Effect is 7.3% in assay [6]; 20.6% in the assay filed under Homo sapiens; -2.15% in assay [7]; 3.7% in [8]; -4.06% in assay [9].
Regarding `CC(C)OCC(=O)N1CCCN(Cc2ccc(C#N)cc2)CC1`, the Percent Effect in [1] is -2.63%; in [2], 13.2%; in [3], 4.09%; in assay [4], 11.3%; with Trypanosoma cruzi, 0.94%; in assay [5] it was 2.68%. Also, the Percent Effect in [6] is 10.2%; in the assay filed under Homo sapiens it was -2.84%; in assay [7], 8.33%; in assay [8], 17.1%; in assay [9] it was -8.3%.
In the case of `CCNC(=O)c1ccc2c(c1)nc1n2CCN(Cc2ccco2)C1`, the Percent Effect in assay [1] was -1.58%; in assay [2], 2.63%; in assay [3], 10.5%; in [4], 1.2%; with Trypanosoma cruzi it was -0.0974%; in assay [5], -4.73%. Besides, the Percent Effect is 13.7% in assay [6]; 8.32% in the assay filed under Homo sapiens; 0% in assay [7]; 0% in assay [8]; -5.62% in assay [9].
With `COc1nccc(N2CCN(Cc3ccc(C)cc3)C(=O)C2)c1C#N`, the Percent Effect in assay [1] is -1.96%; in [2] it was 15.6%; in assay [3], -4.99%; in assay [4], 5.78%; with Trypanosoma cruzi it was 8.16%; in [5] it was -33.1%. Besides, the Percent Effect in [6] was 13.3%; in the assay filed under Homo sapiens it was -2.81%; in [7], 8.6%; in assay [8], 21%; in [9], 9%.
Regarding `Cc1cc(C2CCCN(CCc3ccccn3)C2)n[nH]1` (stereo unspecified), the Percent Effect in assay [1] was -4.83%; in assay [2], 2.53%; in [3], -4%; in assay [4] it was 3.7%; in the assay on Trypanosoma cruzi it was 9.73%; in assay [5], 1.14%. Besides, the Percent Effect was -1.23% in assay [6]; -3.32% in the assay filed under Homo sapiens; -7.39% in [7]; 11.4% in assay [8]; -2.02% in [9].
Turning to `CC(=O)N1CCC(c2ccnc(Nc3cncnc3)n2)C1` (stereo unspecified), the Percent Effect in [1] is -2.09%; in assay [2], 13.3%; in assay [3], 12.8%; in assay [4] it was -1.51%; in the assay with Trypanosoma cruzi, -0.394%; in assay [5] it was 0.699%. For the same molecule, the Percent Effect in assay [6] was -0.793%; in the assay filed under Homo sapiens it was 8.94%; in assay [7] it was 7.45%; in [8], 14.1%; in [9] it was -3.42%.
Turning to `Cc1ccc(C)c(OC2CCN(C(=O)c3ccc(O)nc3)CC2)c1`, the Percent Effect is -1.92% in assay [1]; 15.8% in [2]; -2.4% in [3]; 7.02% in assay [4]; 3.76% with Trypanosoma cruzi; 0.383% in [5]. Moreover, the Percent Effect in assay [6] was 17.5%; in the assay filed under Homo sapiens, 10.8%; in [7], 8.33%; in assay [8], 21.9%; in assay [9] it was -11.2%.
